Where “and” joins values, the source holds several entries; their conditions need not be identical. Identical values can stand only once. Inconclusive results are not listed. Values without a mark were called inactive. Calls of active or inactive are those of the source. The call rests on the fitted dose curve; in most records, active means well fitted inhibition curve with a large enough effect; inconclusive means small, poorly fitted or top-dose-only effect; inactive means no such curve, though single readings can be large or run the other way.

System in one test: not listed separately
The test is described as follows: ZIKV-mCherry secondary qHTS for Zika virus inhibitors (AID 1347158). Further: top concentration of the series differs between compounds. Particulars: Vero cells, ZIKV-mCherry infection imaging, 48-72 h; series mostly up to 49.2 µM; activity change, negative = inhibition: at the top concentration. The method in brief: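 This orthogonal imaging screen measured ZIKV-mCherry infection of Vero cells exposed to compound, MOI 1, 48-72 h. Percent infection came from segmented nuclei scored mCherry-positive above 3 SD of negative controls.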
On the technique in general: In qHTS, concentration-response curves come from the screen itself.
As for `O=C(/C=C/c1c(C(=O)O)[nH]c2cc(Cl)cc(Cl)c12)Nc1ccccc1`, the “activity change, negative = inhibition” value is -26.7%.
In the case of `CC(C)C(=O)c1cn(CC(=O)COc2ccc(Oc3ccccc3)cc2)c2ccc(C(=O)O)cc12`, the “activity change, negative = inhibition” value was 20.3% [at 32.6 µM].
The same measure, in the same setting: in the case of `O=C(O)c1cnn(-c2nc3cc(OC(F)(F)F)c(Cl)cc3[nH]2)c1` it was -41.5%; in that of `CC(C)C1=CCC(C)(O)C(OC2OC(CO)C(O)C(O)C2O)C1` (configuration not stated), 68% [at 24.2 µM].
As for `O=S(=O)(O)c1ccc2c(N=Nc3ccc(S(=O)(=O)O)c4ccccc34)c(O)c(S(=O)(=O)O)cc2c1`, the compound was classed as inactive.
Take `Nc1c(N=Nc2ccc(-c3ccc(N=Nc4cc(S(=O)(=O)O)c5ccccc5c4N)cc3)cc2)cc(S(=O)(=O)O)c2ccccc12`: the “activity change, negative = inhibition” value is 387% [at 32.6 µM].
Same read-out and setting: then `CC(C)N=c1cc2n(-c3ccc(Cl)cc3)c3ccccc3nc-2cc1Nc1ccc(Cl)cc1`, with 419%; and `O=C(O)c1cc(O)c2cccc(O)c2c1O[C@@H]1O[C@H](CO)[C@@H](O)[C@H](O)[C@H]1O`, with 36.7% [at 24.2 µM].

The next test relates to Zika virus NS2B-NS3 protease (unlinked complex). The test is described as follows: Primary screen GU Rhodamine qHTS for Zika virus inhibitors: Unlinked NS2B-NS3 protease assay (AID 1347159). Further: nearly all actives have a fitted effect of over 60% in size. Further: potency means the concentration at half of the fitted maximal effect. On activity change, negative = inhibition: on the % scale 0 is the no-effect control and ±100 the full control effect. Particulars: Recombinant ZIKV NS2B-NS3 protease, Rhodamine110 substrate fluorescence; series mostly up to 107 µM; activity change, negative = inhibition: at the top concentration. The method in brief:
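Unlinked NS2B/NS3, 25 nM; Rhod110 peptide, 1.5 microM; compounds, up to 114 microM. Reaction run 15 min at RT in 10 mM Tris-HCl pH 8.0, 0.01% Tween 20; kinetic fluorescence change fitted with a 4-parameter Hill model.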
Regarding `CCOc1ccc(-c2ccc(Cn3c(CC(C)(C)C(=O)O)c(SC(C)(C)C)c4cc(OCc5ccc(C)cn5)ccc43)cc2)cn1`, the Potency is 2.51 µM (active) and 2.82 µM (active).
Take `CC(C)(O)C1CC=C(C(=O)OCC2OC(Oc3c(O)cc(C(=O)O)cc3O)C(O)C(O)C2O)CC1` (configuration not stated): the “activity change, negative = inhibition” value was -93.6% [at 57.1 µM].
For `OC[C@H]1O[C@@H](Oc2ccc(O)c3cccc(O)c23)[C@H](O)[C@@H](O)[C@@H]1O`, the Potency was 10 µM (active).
Same read-out and setting: then `COc1cccc(-n2nc(C(=O)O)cc2-c2ccc(C3CCCCC3)c(Cl)c2)c1`, with 1.78 µM (active); and `C=C1CC23CCC4[C@@](C)(CCC[C@@]4(C)C(=O)O)C2CCC1C3` (some centres not stated), with 20 µM (active).
For the compound `O=C(O)c1ccc(CCCc2ccc(OCCc3ccc(F)cc3)cc2)o1`, the Potency is 4.47 µM (active).
With `O=C(/C=C/c1c(C(=O)O)[nH]c2cc(Cl)cc(Cl)c12)Nc1ccccc1`, the Potency was 3.55 µM (active).
Turning to `CC1(C)CC[C@]2(C(=O)O[C@@H]3O[C@H](CO)[C@@H](O)[C@H](O)[C@H]3O)CC[C@]3(C)C(=CCC4[C@@]5(C)C[C@@H](O)[C@H](O)[C@@](C)(CO)C5CC[C@]43C)C2C1` (some centres not stated), the “activity change, negative = inhibition” value is -6.28% [at 32.5 µM].
Same read-out and setting: in the case of `C[C@@H]1CC[C@]2(C(=O)O)CC[C@]3(C(=O)O)C(=CCC4[C@@]5(C)CC[C@H](O[C@@H]6O[C@@H](C)[C@H](O[C@@H]7O[C@H](CO)[C@@H](O)[C@H](O)[C@H]7O)[C@@H](O)[C@H]6O)C(C)(C)C5CC[C@]43C)C2[C@H]1C` (some centres not stated) it was 6.11% [at 32.5 µM].
On to `CC(C)C(=O)c1cn(CC(=O)COc2ccc(Oc3ccccc3)cc2)c2ccc(C(=O)O)cc12`, for which the Potency was 8.91 µM (active).
Regarding `CCCCS(=O)(=O)Nc1ncnc(OCCOc2ncc(Br)cn2)c1-c1ccc(Br)cc1`, the “activity change, negative = inhibition” value was 34%.
Take `C=CC(C)(O)CC/C=C(\C)C(=O)OCC1OC(OC2CCC3(C)C(CCC4(C)C3CC=C3C5CC(C)(C)C(O)CC5(C(=O)O)CCC34C)C2(C)C)C(O)C(OC2OC(CO)C(O)C(OC3OC(CO)C(O)C(OC4OC(COC5OC(CO)C(O)C(O)C5O)C(O)C(O)C4O)C3O)C2O)C1O` (configuration not stated): the activity change, negative = inhibition is 5.91% [at 19.1 µM].
For the compound `Cc1nn(C)c(COc2ccc(N3CCN(S(=O)(=O)N(C)C)CC3)cc2)c1-c1cccc2c(CCCOc3cccc4ccccc34)c(C(=O)O)n(CCN3CCOCC3)c12`, the Potency is 4.47 µM (active).
For `CC(=O)O[C@@H]1C[C@]2(C)[C@@]3(CCC4[C@@]5(C)CC[C@H](O[C@@H]6O[C@H](C(=O)O)[C@@H](O)[C@H](O[C@@H]7O[C@H](CO)[C@H](O)[C@H](O)[C@H]7O[C@@H]7O[C@@H](C)[C@H](O)[C@@H](O)[C@H]7O[C@@H]7OC[C@](O)(CO)[C@H]7O)[C@H]6O[C@@H]6O[C@H](CO)[C@H](O)[C@H](O)[C@H]6O)C(C)(C)C5CC[C@]42C)O[C@@H](O)[C@]12C3CC(C)(C)[C@@H](OC(=O)/C=C/c1ccc(O)c(O)c1)[C@@H]2OC(=O)/C=C/c1ccccc1` (some centres not stated), the Potency is 3.16 µM (active).
For the compound `CC(C)C1=CCC(C)(O)C(OC2OC(CO)C(O)C(O)C2O)C1` (configuration not stated), the Potency was 22.4 µM (active).
Same read-out and setting: then `CC(C)c1cc2c(c(O)c1O[C@@H]1O[C@H](CO)[C@@H](O)[C@H](O)[C@H]1O)CC1(O)CCC(O)C(C)(C)C1CC2` (some centres not stated), with 20 µM (active).
On to `Cc1ncc([N+](=O)[O-])n1CC(O)CN1CCOCC1` (configuration not stated), for which the “activity change, negative = inhibition” value is 17.7%.
Turning to `COc1cc(-c2cccc(O)c2)cc2c1OCO2`, the Potency was 35.5 µM (active).
`C=CC1(C)C=C2C(O)CC3C(C)(C(=O)O)CCCC3(C)C2CC1` (configuration not stated): the Potency was 11.2 µM (active).
